Screen size: about 2,300 compounds; about 2,100 (91%) were called active.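 Rule for the calls: active = compounds raising the signal whose fitted half-maximal concentration is at or below their top tested dose (cut at about 25 µM in these data); inconclusive = flat fit at 30 to 70% activity, or a poor fit; inactive = the rest.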 The set was probably picked from earlier hits. Only a sample is shown. Results with a measured potency or affinity are listed apart.
Assay: cytokine-free beta-cell viability effect – INS-1E rat cells, ATP luminescence, cherry pick, counter-screen for beta-cell apoptosis protection project, dose response (AID 463229);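 note: 0% = median of neutral control wells and 100% = median of positive control wells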
Details: INS-1E rat beta cells, no cytokines, CellTiter-Glo ATP, 48 h; series mostly up to 26 µM; activity change (ATP luminescence): at the top concentration

Row | Compound | activity change (ATP luminescence)
1 | CCCC(=O)N(CCN(C(=O)CCC)c1ccccc1)c1ccccc1 | -4.4% (inactive)
2 | NC(=O)c1ccccc1OC1CCC1 | -1.51% (inactive)
3 | CN(C)c1ccc(/C=C(\C#N)C(=O)OCC(=O)N(C)C2CCS(=O)(=O)C2)cc1 (configuration not stated) | 0.611% (inactive)
4 | COc1ccc(/C=C/C(=O)c2ccncc2)c2ccccc12 | 0.388% (inactive)
5 | COc1cc(CNCCO)cc(Cl)c1OCc1ccc(Cl)cc1Cl | 138% (inactive)
6 | Cc1ccc(NC(=O)NCC2CCN(Cc3cccc(Cl)c3)CC2)cc1Cl | 137% (inactive)
7 | CCc1ccc(-n2c(C)cc(/C=N/NC(=O)c3ccncc3)c2C)cc1 | -6.46% (inactive)
8 | Cc1cc(C)nc(-n2nc(C)cc2Nc2ccccc2)n1 | 9.72% (inactive)
9 | CC1=CC(C)(C)N(C(=O)CSc2nnc(-c3ccc(C)cc3)o2)c2ccc(C)cc21 | -19.3% (inactive)
10 | CCOC(=O)C(=Cc1ccc(Br)cc1)C(=O)OCC | 7.87% (inactive)
11 | O=[N+]([O-])c1ccc(N2CCN(CCOc3nonc3-c3ccccc3)CC2)c(Cl)c1 | -50.3% (inactive)
12 | Cc1ccccc1OC1C(=O)N(Cc2ccc3c(c2)OCO3)C1c1sccc1C (configuration not stated) | 4.5% [at 12 µM] (inactive)
13 | CC(Sc1nnc2c(n1)[nH]c1ccccc12)C(=O)N(C)C1CCCCC1 (configuration not stated) | -8.47% (inactive)
14 | CCCC1(c2ccccc2)NC(=O)N(CC(=O)Nc2cc(C)ccc2OC)C1=O (configuration not stated) | -8.9% (inactive)
15 | O=[N+]([O-])c1ccc(-n2cnc3ccccc32)c([N+](=O)[O-])c1 | 8% (inactive)
16 | CCS(=O)(=O)c1ncc(Cl)c(C(=O)Nc2ccccc2OC)n1 | -7.94% (inactive)
17 | Cc1ccc(OCc2cc(C(=O)N(C)Cc3cc(C4CC4)n[nH]3)no2)cc1C | 1.19% (inactive)
18 | COCCCNC(=S)N/N=C/c1cccc(OC)c1O | -7.08% (inactive)
19 | O=C(Nc1ccc(F)cc1F)N1CCCN(CCOc2ccccc2)CC1 | -26.2% (inactive)
20 | CC(=O)Nc1ccc(S(=O)(=O)N2c3ccccc3NC(=O)CC2C)c(Cl)c1 (configuration not stated) | -37.2% (inactive)
21 | Cc1cccc(NC(=O)Cn2c(/C=C/c3ccccc3)nc3ccccc32)c1 | 11.3% (inactive)

Row | Compound | activity change (ATP luminescence)
22 | O=C(Oc1cccc2cccnc12)c1cccc(N2C(=O)C3C4CCC(C4)C3C2=O)c1 (configuration not stated) | -0.822% (inactive)
23 | O=c1c(Cl)c(Cl)cnn1Cc1ccc(F)cc1 | 33.2% (inactive)
24 | O=C(Cn1ncc(Cl)c(Cl)c1=O)c1ccc2c(c1)OCCO2 | 131% (inactive)
25 | Cc1ccc2ccc3ccc(C)nc3c2n1 | 5.01% (inactive)
26 | CCOCCCNC(=O)c1c[nH]c2cc(OC)ccc2c1=O | -29.9% (inactive)
27 | COc1ccc(C(=O)CSc2n[nH]c(=O)n2Cc2ccco2)cc1 | -29.5% (inactive)
28 | CCOc1ccc(OCC)c(S(=O)(=O)NCCOC23CC4CC(CC(C4)C2)C3)c1 | 149% (inactive)
29 | C=CCN(CC=C)CC(O)Cn1c2ccccc2c2ccccc21 (configuration not stated) | 8.59% (inactive)
30 | O=C(NCc1ccccn1)c1cc(-c2ccc(Cl)cc2)oc1C(F)(F)F | -54% (inactive)
31 | CCN(CC(=O)Nc1ccc(NC(C)=O)cc1)C(=O)CCCOc1ccc(C(C)(C)C)cc1 | 3.97% (inactive)
32 | CC(=O)Oc1ccc(N(C(C)=O)S(=O)(=O)c2cccs2)c2ccccc12 | 6.75% (inactive)
33 | Cc1ccc(O)c(CNc2cccc3cccnc23)c1 | 12.8% (inactive)
34 | Cc1nc(C(F)(F)F)c(C(=O)N/N=C(\N)c2ccccn2)s1 | -4.67% (inactive)
35 | COc1ccc(/C=C/C(=O)NC(=S)Nc2ccccc2C(=O)NC2CCCCC2)cc1 | 36.7% (inactive)
36 | O=C1CSC(c2ccccc2F)N1 (configuration not stated) | -2.44% (inactive)
37 | CC(=O)c1c(C)[nH]c(C(=O)CN2CCN(S(=O)(=O)c3ccccc3)CC2)c1C | 0.844% (inactive)
38 | CCOc1ccc(-n2c(=O)[nH]cc(C(=O)Nc3ccc(OC)c(OC)c3)c2=O)cc1 | -8.71% (inactive)
39 | CCCOc1ccc(C(=O)C(CN2CCOCC2)c2ccccc2)cc1 (configuration not stated) | -20% [at 12 µM] (inactive)
40 | CC(NC(=O)C1CCC(C(=O)NC(C)c2ccccc2)CC1)c1ccccc1 (configuration not stated) | 4.42% (inactive)
41 | CC(=O)c1ccccc1OCCOCCOc1ccccc1C(C)=O | -106% (inactive)
42 | Cc1cc(C)c2c(C)[nH]nc2n1 | -7.33% (inactive)

Row | Compound | activity change (ATP luminescence)
43 | O=C(c1ccccc1)C(CCC(CN1CCOCC1)C(=O)c1ccccc1)CN1CCOCC1 (configuration not stated) | -27.4% [at 12 µM] (inactive)
44 | CC(=O)SC1CC(=O)N(c2c(C)cccc2C)C1=O (configuration not stated) | 0.862% (inactive)
45 | COc1ccccc1/C=N\Nc1cc(C)nc(-n2nc(C)cc2C)n1 | 81.3% (inactive)
46 | O=C(Nc1ccc(Nc2ccncc2)cc1)c1ccc(Nc2ccnc3ccc([N+](=O)[O-])cc23)cc1[N+](=O)[O-] | 19.1% (inactive)
47 | O=c1c(Cl)c2oc3ccccc3nc-2c2ccccc12 | 12.3% (inactive)
48 | CCN(CC)c1ccc(N=C2C(=O)Nc3ccccc32)cc1 | -19.5% (inactive)
49 | O=C1CSC(c2cccnc2)N1CC1CC1 (configuration not stated) | -11.9% (inactive)
50 | Cc1ccccc1NC(=S)Nc1cccc2cnccc12 | -4.04% (inactive)
51 | COc1ncnc(OC)c1S(=O)(=O)Nc1ccc(C(F)(F)F)cc1 | -13.2% (inactive)
52 | Cc1ccccc1Cn1ccc(=NCc2ccccc2)cc1 | -10.7% (inactive)
53 | Cc1ccc(S(=O)(=O)N2CCCCC2c2cccnc2)c(C)c1C (configuration not stated) | 2.93% (inactive)
54 | Cc1ccc(Oc2nc(-c3ccccn3)nc3ccccc23)cc1 | -24% (inactive)
55 | Nc1ccc(N2CCCCC2)cc1N1CCCCC1 | 56.7% (inactive)
56 | CC(=O)Oc1c(Cl)cc(N(C(C)=O)S(=O)(=O)c2ccccc2)c2ccccc12 | 133% (inactive)
57 | O=C(COC(=O)Cn1cnc2ccccc2c1=O)Nc1ccc2c(c1)OCO2 | -9.05% (inactive)
58 | CC(C)OCCCNC(=S)N1CCC(C(=O)c2ccc(Cl)cc2)CC1 | -6.47% (inactive)
59 | CC(C)(C)n1[nH]c2c3c(ccc2c1=O)C(=O)c1ccccc1C3=O | -35% (inactive)
60 | CCCCC[n+]1ccn(C2=C([O-])c3ccccc3C(=O)/C2=N\S(=O)(=O)c2ccccc2)c1 | 143% (inactive)
61 | CCCCN(C)CCNC(=O)c1cc2c(-c3ccccc3F)nn(C)c2s1 | -5.06% (inactive)
62 | CC(C(c1cccs1)c1c(N)n(C)c(=O)n(C)c1=O)[N+](=O)[O-] (configuration not stated) | -35.9% (inactive)

Source: PubChem BioAssay AID463229 (Broad Institute, 2010)
